Hits are enriched below; roughly 4.6% of the tested compounds scored in any of these assays.
USP7 block = blocks human USP7 ubiquitin-rhodamine cleavage; purified USP7, Ub-rhodamine cleavage fluorescence; inhibition, % at 20 µM; actives 0.3% (n = 47,000); AID 1645854
Target sequence (Q93009 whole entry, looked up): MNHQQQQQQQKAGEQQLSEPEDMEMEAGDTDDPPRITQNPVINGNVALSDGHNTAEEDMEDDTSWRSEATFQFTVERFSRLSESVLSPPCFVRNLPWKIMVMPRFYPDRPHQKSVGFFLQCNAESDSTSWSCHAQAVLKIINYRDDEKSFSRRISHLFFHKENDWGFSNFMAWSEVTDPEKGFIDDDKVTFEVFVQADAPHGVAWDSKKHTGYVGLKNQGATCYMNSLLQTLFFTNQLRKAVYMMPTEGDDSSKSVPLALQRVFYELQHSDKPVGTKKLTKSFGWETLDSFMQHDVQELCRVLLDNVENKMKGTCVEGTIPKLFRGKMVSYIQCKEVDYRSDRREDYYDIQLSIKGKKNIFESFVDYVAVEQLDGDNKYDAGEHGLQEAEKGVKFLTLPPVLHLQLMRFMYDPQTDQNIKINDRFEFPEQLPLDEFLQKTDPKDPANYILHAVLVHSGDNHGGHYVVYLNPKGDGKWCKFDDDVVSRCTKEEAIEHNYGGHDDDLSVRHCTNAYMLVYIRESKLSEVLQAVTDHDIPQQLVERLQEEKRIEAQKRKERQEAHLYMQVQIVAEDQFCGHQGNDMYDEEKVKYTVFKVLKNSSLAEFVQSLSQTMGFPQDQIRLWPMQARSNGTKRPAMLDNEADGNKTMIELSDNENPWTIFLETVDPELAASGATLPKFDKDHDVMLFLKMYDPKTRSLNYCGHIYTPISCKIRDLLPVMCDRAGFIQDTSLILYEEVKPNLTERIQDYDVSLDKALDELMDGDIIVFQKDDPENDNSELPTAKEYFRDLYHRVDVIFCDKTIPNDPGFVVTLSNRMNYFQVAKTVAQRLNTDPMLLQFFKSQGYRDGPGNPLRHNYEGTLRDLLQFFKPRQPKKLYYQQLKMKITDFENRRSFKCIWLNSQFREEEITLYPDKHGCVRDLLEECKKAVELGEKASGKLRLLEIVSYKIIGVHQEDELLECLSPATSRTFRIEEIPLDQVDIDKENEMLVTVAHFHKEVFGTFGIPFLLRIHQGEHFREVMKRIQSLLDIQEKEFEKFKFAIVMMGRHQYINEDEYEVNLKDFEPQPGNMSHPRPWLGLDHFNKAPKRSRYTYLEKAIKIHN
USP8 inh = inhibitors of human USP8 deubiquitinase; P40818; purified USP8, Ub-rhodamine cleavage fluorescence, 30 min; inhibition, % at 20 µM; actives 4.2% (n = 47,000)
USP10 block = human USP10 deubiquitinase inhibition; purified USP10, Ub-rhodamine fluorescence, 60 min; AID 1645856; Q14694; inhibition, % at 20 µM; actives 1.1% (n = 47,000)
UCHL1 inh = blocks human UCHL1 ubiquitin-rhodamine cleavage; P09936; actives 0.2% (n = 47,000); AID 1645859; purified UCHL1, Ub-rhodamine cleavage fluorescence; inhibition, % at 20 µM
Numbers without * were called inactive. No stated cut-off is given here; in the data, active means inhibition above about 30%; inactive means the rest.

Screening Cc1c(NC(=O)Cc2cccs2)cccc1-n1cnnn1 returned USP7 block 2, USP8 inh 51*, USP10 block -3 and UCHL1 inh 0.
Screening COc1ccc(NC(=O)[C@H](C)NC(=O)c2cc3c(OC)cccc3[nH]2)cc1Cl returned USP7 block 39*, USP8 inh 98*, USP10 block 51* and UCHL1 inh 10.
`COc1ccc(-c2cc3c(=O)n(CC(=O)Nc4ccccc4C)ccn3n2)cc1` gave USP7 block 13, USP8 inh 31*, USP10 block 29 and UCHL1 inh 4.
For COc1cc(-c2cc(NC(C)=O)c3ncc(-c4cnn(C)c4)n3c2)ccc1O the results were USP7 block 5, USP8 inh 3, USP10 block -1 and UCHL1 inh 3.
COc1ccc([C@@H]2CN(Cc3cccnc3)C[C@H]2c2cc(=O)[nH]c(C)n2)cc1 was read as USP7 block -1, USP8 inh 16, USP10 block 0 and UCHL1 inh -3.
Screening Cc1ccc(N2CCCn3c2nc2c3c(=O)n(Cc3cccc4ccccc34)c(=O)n2C)cc1C returned USP7 block 3, USP8 inh -27, USP10 block -2 and UCHL1 inh 0.
`COc1cccc(Nc2nc(NCc3ccccc3)nc3c2cnn3C)c1` gave USP7 block 0, USP8 inh 0, USP10 block 5 and UCHL1 inh 6.
Screening O=C(c1cc2cn(C3CC3)cc2s1)N1CCCN(c2ncccn2)CC1 returned USP7 block -14, USP8 inh 83*, USP10 block -4 and UCHL1 inh -6.
For Nc1cccnc1Sc1ccccn1 the results were USP7 block -57, USP8 inh 40*, USP10 block -5 and UCHL1 inh -27.
For CC1Oc2ccc(NC(=O)c3ccc(NS(=O)(=O)c4ccc5c(c4)OCCO5)cc3)cc2NC1=O (configuration not stated) the results were USP7 block 9, USP8 inh -19, USP10 block 4 and UCHL1 inh 3.
For COc1cccc(N2CCN(c3ccc4nnc(CCC(=O)NCCN5CCCC5)n4n3)CC2)c1 the results were USP7 block -3, USP8 inh -7, USP10 block 0 and UCHL1 inh -2.
`COc1ccc(NC(=O)[C@@H]2C=CCN2C(=O)C2CC2)cc1` gave USP7 block 2, USP8 inh -2, USP10 block -1 and UCHL1 inh -2.
`COc1cccc2cc(C(=O)Nc3nc(-c4ccncc4)cs3)oc12` gave USP7 block 49*, USP8 inh 49*, USP10 block 48* and UCHL1 inh 11.
Screening O=C(Oc1ccccc1Br)c1cc(-c2ccc3c(c2)OCCO3)on1 returned USP7 block -74, USP8 inh 52*, USP10 block -7 and UCHL1 inh -4.
For Cn1c(CCN2CCN(c3ccc(F)cc3)CC2)nc2cc(NC(=O)c3ccc(Cl)cc3)ccc21 the results were USP7 block 11, USP8 inh 37*, USP10 block 8 and UCHL1 inh 1.
Screening CN1[C@@H](CCC(=O)N2CCN(c3ccccn3)CC2)CNC(=O)[C@@H]2[C@H]1CCN2C1CCOCC1 returned USP7 block -13, USP8 inh 69*, USP10 block -2 and UCHL1 inh 12.
O=C(O)c1ccc(NC(=O)c2ccc(-c3ccccc3)cc2)cc1 was read as USP7 block -12, USP8 inh 4, USP10 block 7 and UCHL1 inh -1.
For Cn1c(COc2cccc3cccnc23)nnc1SCC(=O)c1ccc(Cl)cc1Cl the results were USP7 block -54, USP8 inh 58*, USP10 block 36* and UCHL1 inh 5.
For COC(=O)c1ccccc1NC(=O)COC(=O)CCc1ccccc1 the results were USP7 block 10, USP8 inh 35*, USP10 block 8 and UCHL1 inh 6.
Screening O=C(NC1CCCCC1)C(c1ccc(F)cc1)N(CCCN1CCOCC1)C(=O)c1ccc(-c2ccccc2)[nH]1 (configuration not stated) returned USP7 block 0, USP8 inh -15, USP10 block -7 and UCHL1 inh -3.
For O=C(c1ccc2c(c1)OCO2)[C@@H]1[C@H](C(=O)OC(c2ccccc2)c2ccccc2)N2c3ccccc3C=CC2[C@@]12C(=O)Nc1ccccc12 (some centres not stated) the results were USP7 block -24, USP8 inh 19, USP10 block -5 and UCHL1 inh -26.
Screening CCS(=O)(=O)n1nc(-c2ccco2)nc1NCc1ccc(F)cc1 returned USP7 block -52, USP8 inh 5, USP10 block 0 and UCHL1 inh -3.
For CC(C)N1CCc2c(sc(NC(=O)CSc3ccccc3)c2C(N)=O)C1 the results were USP7 block 0, USP8 inh -25, USP10 block -10 and UCHL1 inh 0.
Screening COc1c(C)cccc1C(=O)Nc1ccc(-c2nc3ccccc3[nH]2)cc1 returned USP7 block 0, USP8 inh 0, USP10 block -2 and UCHL1 inh -7.
For O=C(CSc1nc2cc(C(F)(F)F)ccc2s1)NCC(=O)c1ccccc1 the results were USP7 block 59*, USP8 inh 32*, USP10 block 45* and UCHL1 inh 21.
`O=C(c1cc(S(=O)(=O)N2CCCCC2)c[nH]1)N1CCc2ccccc2C1` gave USP7 block -1, USP8 inh 12, USP10 block 1 and UCHL1 inh 2.
CC(C)Cc1ccc(-c2cc(-c3ccc(C(F)(F)F)cc3)c(C#N)c(=O)[nH]2)cc1 was read as USP7 block 35*, USP8 inh 12, USP10 block 64* and UCHL1 inh -2.
`COc1ccccc1NC(=O)c1cc(Br)cc(Cc2ccccc2)c1O` gave USP7 block -31, USP8 inh 49*, USP10 block 17 and UCHL1 inh 5.
CCCCOc1ccccc1C(=O)Oc1ccc(-n2cnnn2)cc1 was read as USP7 block -32, USP8 inh 19, USP10 block 7 and UCHL1 inh 3.
Screening Cc1ccc(-c2ncc(C(=O)Nc3ccccc3Cl)c(-c3ccncc3)n2)cc1 returned USP7 block -53, USP8 inh 31*, USP10 block -10 and UCHL1 inh -25.
CCOc1cccc2cc(-c3cc(=O)oc4cc(OC)ccc34)oc12 was read as USP7 block 2, USP8 inh 51*, USP10 block -3 and UCHL1 inh 1.
`N#Cc1cccc(NC(=O)Nc2nnc3cccc(Cl)n23)c1` gave USP7 block 1, USP8 inh -6, USP10 block -5 and UCHL1 inh -5.
COc1ccc(CCNC(=O)CCCCn2c(=O)c3ccccc3n(Cc3cccc(Cl)c3)c2=O)cc1OC was read as USP7 block 7, USP8 inh 3, USP10 block 1 and UCHL1 inh 5.
`CCCN1CCN(c2ccc(C(=O)O)cc2NS(=O)(=O)c2ccccc2)CC1` gave USP7 block -23, USP8 inh 74*, USP10 block 0 and UCHL1 inh -1.
Cc1cccc(C(=O)OCC(=O)Nc2ccc3[nH]c(=O)[nH]c3c2)c1 was read as USP7 block 15, USP8 inh 52*, USP10 block 18 and UCHL1 inh 3.
